Bioassay records deposited in PubChem by Sanford-Burnham Center for Chemical Genomics.
Shown are actives, neighbours in structure and some others; about 3% of the full set was active somewhere.
SENP8 block-1: human SENP8 protease inhibitors, primary screen, biochemical, fluorescence, Nedd8 protein substrate, uHTS; Sentrin-specific protease 8 (Homo sapiens), Q96LD8; recombinant SENP8; inhibition, % at 20 µM; 360,000 tested, 0.64% active; AID 602440, 2012; in the data active means inhibition mostly above about 40%, no sharp cut-off; inactive means mostly below about 27%
C8 TRAIL sens: viability loss with TRAIL in NB7+C8 cells, primary screen, TRAIL sensitizer project, cell-based, ATPlite luminescence; AID 624354, 2012; inhibition (viability loss, TRAIL sensitization), % at 10 µM; 360,000 tested, 1% active;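 active means compounds causing at least 50% loss of cell viability in the single-dose screen, relative to plate controls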
PPC-1+TRAIL kill: compounds killing PPC-1 cancer cells with TRAIL present, primary screen, TRAIL potentiator project, ATPLite luminescence, uHTS; cell killing (% activity), % at 4 µM or 5 µM; PPC-1 cells + TRAIL, ATPLite viability luminescence; AID 1443, 2008; 220,000 tested, 0.41% active;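 active means cell killing above 50% in the first pass at 4 µM, then a duplicate retest at 5 µM averaging 50% or more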;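 further: plate controls were cells with TRAIL plus DMSO for no effect and medium-only wells lacking cells for full effect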
SENP6 inh: SENP6 protease inhibitors, primary screen, biochemical, luminescence, uHTS. Sentrin-specific protease 6 (Homo sapiens), Q9GZR1. Recombinant SENP6 catalytic domain, aminoluciferin luminescence. inhibition, % at 10 µM. 330,000 tested, 1.8% active. AID 2599, 2010;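 active means inhibition above about 50% at the single tested dose, limit read from the data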;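 further: plate controls were DMSO wells with enzyme for no effect and DMSO wells lacking enzyme for full effect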
SENP7 block: SENP7 protease inhibitors, primary screen, biochemical, luminescence, uHTS; recombinant SENP7, Z-RLRGG-aminoluciferin luminescence, 40 min; 330,000 tested, 1.5% active; inhibition, % at 5 µM;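 active means inhibition above about 50% at the single test dose, limit read from the data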;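 further: plate controls were DMSO with enzyme for no effect and no enzyme buffer wells for full effect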
Target sequence (Q9BQF6 706-1050 limits assumed): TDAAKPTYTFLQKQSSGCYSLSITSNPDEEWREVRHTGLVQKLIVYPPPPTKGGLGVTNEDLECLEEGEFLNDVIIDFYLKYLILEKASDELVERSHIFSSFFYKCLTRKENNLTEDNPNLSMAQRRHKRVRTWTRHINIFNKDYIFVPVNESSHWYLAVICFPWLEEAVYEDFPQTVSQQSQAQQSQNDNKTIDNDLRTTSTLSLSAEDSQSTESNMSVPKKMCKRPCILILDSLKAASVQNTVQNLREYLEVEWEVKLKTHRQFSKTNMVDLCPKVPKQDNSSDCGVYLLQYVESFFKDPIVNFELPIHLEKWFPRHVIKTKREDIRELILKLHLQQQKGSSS
SENP8 block-2: SENP8 protease inhibitors, primary screen, biochemical, luminescence; Sentrin-specific protease 8 (Homo sapiens), Q96LD8; purified SENP8, Z-RLRGG-aminoluciferin cleavage; inhibition, % at 10 µM; 330,000 tested, 1.2% active; in the data active means inhibition above about 50%
SENP8 conf: SENP8 protease inhibitors, retest, confirmation, biochemical, luminescence, single concentration | inhibition, % at 12.5 µM | shares compounds with SENP7 block | 6,200 tested, 40% active | Recombinant SENP8, Z-RLRGG-aminoluciferin luminescence, 60 min | AID 488912, 2010;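 active means mean inhibition across replicates above about 50%, limit read from the data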
SENP6 conf: SENP6 protease inhibitors, confirmation, biochemical, luminescence, single concentration | 6,200 tested, 58% active | inhibition, % at 12.5 µM | shares compounds with SENP7 block | AID 488915, 2010 | recombinant SENP6, Z-RLRGG-aminoluciferin luminescence
SENP7 confirm: SENP7 protease inhibitors, retest, confirmation, biochemical, luminescence, single concentration. shares compounds with SENP7 block. recombinant SENP7, Z-RLRGG-aminoluciferin luminescence, 40 min. inhibition, % at 12.5 µM. 6,200 tested, 69% active. AID 488917, 2010
Casp3 SENP sel: caspase-3 protease inhibitors, confirmation, selectivity assay for SENP inhibitor project, biochemical, single concentration; inhibition, % at 12.5 µM; shares compounds with SENP7 block; 6,200 tested, 60% active; purified caspase-3, Z-DEVD-aminoluciferin luminescence, 60 min; AID 488918, 2010;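 active means mean inhibition above about 50%, limit read from the data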;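 further: plate controls were enzyme with DMSO for no effect and wells without caspase-3 for full effect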
SENP luc ctr: interferes with luciferase luminescence in SENP counter-screen; Pre-incubated SENP8/Z-RLRGG-aminoluciferin, luciferase luminescence interference; inhibition, % at 12.5 µM; shares compounds with SENP7 block; AID 488919; 6,200 tested, 39% active;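 active means mean inhibition above about 50% when retested at one dose, limit read from the data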;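 further: plate controls were DMSO wells with completed reaction for no effect and substrate without enzyme for full effect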
Active calls of the source: *; i = inactive; x = no result given.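 How the source made its calls, unless noted: active means mean inhibition above about 50% in the one-dose retest (limit read from the data); inactive means the rest.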

SMILES | SENP8 block-1 | C8 TRAIL sens | PPC-1+TRAIL kill | SENP6 inh | SENP7 block | SENP8 block-2 | SENP8 conf | SENP6 conf | SENP7 confirm | Casp3 SENP sel | SENP luc ctr
CCn1nccc1C(=O)Nc1ccc(C(=O)OC(C)C)cc1 | 7 | 18 | x | 77* | 76* | 67* | 8 | 68* | 88* | 67* | 59*
COC(=O)c1ccc(COc2ccc(/C=N/Nc3cccc(C(=O)O)c3)cc2)cc1 | -3 | 6 | 6 | 35 | 2 | 7 | x | x | x | x | x
CC(C)C(=O)Nc1cccc(S(=O)(=O)NC2=NCCC2)c1 | 15 | -3 | x | x | x | x | x | x | x | x | x
c1cc2[nH]snc2c2nc(C3CC3)nc12 | -100 | -3 | 9 | 55* | 28 | 29 | -4 | -1 | 3 | 35 | 17
O=C(Nc1ccccn1)c1ccc(C(=O)Nc2ccccn2)cc1 | 8 | 16 | x | 13 | 4 | -10 | x | x | x | x | x
Cc1ccc(Cl)cc1Nc1nc(-c2sc(NC(=O)c3ccco3)nc2C)cs1 | -136 | 30 | 8 | -4 | 3 | -4 | x | x | x | x | x
NC(=O)CSc1nc(C2CC2)nc2sc3c(c12)CCCC3 | 11 | 29 | 36 | 75* | 68* | 74* | -18 | -4 | 11 | 5 | 16
O=C(COc1ccc2ccccc2c1)Nc1nccs1 | 3 | 57* | 46 | 61* | 77* | 66* | 42 | 89* | 99* | 81* | 76*
c1ccc2[nH]c(-c3ccc4c(c3)OCO4)nc2c1 | -134 | 72* | x | 96* | 97* | 93* | 96* | 97* | 102* | 97* | 96*
O=C(NCc1ccco1)c1nc2ccccc2s1 | 24 | 8 | -9 | 14 | -2 | -6 | x | x | x | x | x
O=C(O)CSc1cc(NS(=O)(=O)c2ccc(Cl)cc2)c2ccccc2c1O | 28 | 37 | x | x | x | x | x | x | x | x | x
O=C(Nc1ccc2c(c1)OCO2)c1cnc(Cl)c(Cl)c1 | 8 | 21 | x | 59* | 61* | 45 | 4 | 52* | 85* | 69* | 10
O=[N+]([O-])c1c(NCCCO)cc(Sc2ccc(Cl)cc2)c2nonc12 | 28 | 16 | 10 | x | x | x | x | x | x | x | x
Cc1cc(C)cc(C(=O)NCC(=O)NNC(=O)CSc2ccccc2F)c1 | 7 | -16 | x | -13 | 2 | 0 | x | x | x | x | x
Cc1cc(OCC(=O)NCCN2CCOCC2)cc(C)c1Cl | 15 | -9 | x | -4 | -12 | -3 | x | x | x | x | x
COc1cccc(NC(=O)c2ccc3c(c2)CCCC3)c1 | 4 | 65* | x | 98* | 100* | 96* | 98* | 99* | 102* | 97* | 94*
c1ccc(-c2ccc(-c3ccncn3)cc2)cc1 | -99 | 38 | x | 61* | 84* | 51* | 6 | 16 | 32 | 26 | 11
COc1ccccc1N(CC(=O)NCc1ccccc1)S(=O)(=O)c1cccs1 | -3 | 14 | x | x | x | x | x | x | x | x | x
